The values that follow come from PubChem BioAssay (NCI).

Compounds without any hit were thinned out: in the full panel of roughly 79,000, 15% have a hit. Unmarked numbers belong to inactive results. The source made the active and inactive calls. Rule as the data show it: active = growth inhibition above about 70%; inactive = the rest.

A short description of this assay: NCI Yeast Anticancer Drug Screen. Data for the mlh1 strain (AID 171).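 Also: 0% = growth of vehicle-treated control cultures of the same strain.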 To be noted: S. cerevisiae mlh1 strain growth inhibition, stronger effect = higher value. On the procedure:
Growth inhibition of yeast strains with defined genetic alterations is measured as a screen for potential anti-cancer activity. Selected strains with alterations in DNA damage repair or cell cycle control were exposed to compounds and growth inhibition was measured relative to vehicle treated controls. The strain used in this assay is mlh1

On to `O=[N+]([O-])c1cc[n+]([O-])c(Cl)c1`, for which the growth inhibition by setting is: (at 1.2 µM) -11%; (at 3.7 µM) 16%; (at 11.0 µM) 30%; (at 33.0 µM) 98% (active); (at 100.0 µM) 99% (active).
Taken in the same sequence, the figures for `O=C(Cc1ccccc1)NN1C(=O)C(Cl)C1c1cc(Br)cc(Br)c1O` (stereo not given) were -3%, 8%, 90% (active), 95% (active) and 92% (active).
In the case of `O=C(Nc1cccs1)c1ccccc1`, the growth inhibition is 6% (at 1.2 µM); -5% (at 3.7 µM); -5% (at 11.0 µM); 2% (at 33.0 µM); 86% (active) (at 100.0 µM).
As to `COc1cc(C2C3=C(COC3=O)Oc3cc4c(cc32)OCO4)cc(OC)c1O` (stereo not given), the growth inhibition reads like this: (at 1.2 µM) 3%; (at 3.7 µM) 0%; (at 11.0 µM) 8%; (at 33.0 µM) 10%; (at 100.0 µM) 10%.
Regarding `O=C(O)C(=Cc1ccc(-c2ccccc2)cc1)C(=O)O`, the growth inhibition is 3% (at 1.2 µM); 5% (at 3.7 µM); 23% (at 11.0 µM); 69% (at 33.0 µM); 94% (active) (at 100.0 µM).
On to `CCCCCCNCCCNc1c2ccccc2nc2cccc([N+](=O)[O-])c12`, for which the growth inhibition (at 1.2 µM) was 2%; the growth inhibition (at 3.7 µM) was 9%; the growth inhibition (at 11.0 µM) is 35%; the growth inhibition (at 33.0 µM) is 89% (active); the growth inhibition (at 100.0 µM) is 94% (active).
The corresponding values for `NNc1ccccc1-c1nc2ccccc2[nH]1` are 6%, -3%, -3%, -3% and 47%.
The corresponding values for `CCCCOc1ccc2nc(C)cc(N=[N+]=[N-])c2c1` are 7%, 10%, 13%, 38% and 97% (active).
